Here are results for ten compounds from PubChem BioAssay.

Where “and” joins values, the source holds several entries; their conditions need not be identical. Equal values may be shown once. Calls of active or inactive are those of the source.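 The calls were made as follows, unless noted: active = inhibition at or above 50% relative to wild type and mutant plate controls; inactive = inhibition below 50%.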 Residues, ends and D or L forms follow the SMILES beside them.

The nature of assay [1]: inhibitors of TNFa-induced NFkB p65 translocation, primary screen, imaging, HUVEC, MLSMR starter and 10KST1 sets (AID 438;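 active = inhibition above 20% together with a positive visual image hit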;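 also: compound added about 3h40 before a 20 min TNFalpha stimulation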;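 as to inhibition: signal is the nuclear over cytoplasmic p65 intensity ratio per well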). To be noted: HUVEC TNFa-induced p65 nuclear translocation; cell count: measured here: nuclei count (cytotoxicity indicator), at 2.08 µM unless noted; inhibition: at 2 µM, stronger effect = higher value unless noted.
Assay [2] in a line: inhibitors of mutant huntingtin aggregation, primary screen, imaging, exon1htt(103Q)mCFP cells, high-content imaging (AID 483;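 active = visual image review flags a hit and inhibition of aggregation exceeds 20%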;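 also: compound exposure lasted 3 days before fixation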;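 as to nuclei count: percent of the per-plate median nuclei count of sample wells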). As to conditions: exon1htt(103Q)mCFP cell line, aggregate imaging, at 2 µM; inhibition of aggregation: stronger effect = higher value; nuclei count: measured here: cell count, toxicity.
The nature of assay [3]: inhibitors of E-selectin induction by TNFa, primary screen, imaging, HUVEC, immunofluorescence, MLSMR starter and 10KST1 sets (AID 487;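 active = visually confirmed hit in the image check and inhibition above 20%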;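 as to inhibition: signal is fraction of cell area covered by stained E-selectin grains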;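 as to nuclei count: 100% = median nuclei count of all wells on the same plate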). As to conditions: HUVEC TNFalpha-induced E-selectin immunofluorescence imaging, at 2 µM; inhibition: stronger effect = higher value; nuclei count: measured here: cell number, toxicity.
Assay [4] in a line: DUSP6 inhibitors restoring Erk phosphorylation by chemical complementation, primary imaging in DUSP6-transfected HeLa (AID 609;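 active = compounds giving at least 50% inhibition in the cell-based MKP-3 phosphatase rescue imaging test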;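 as to inhibition: phospho-Erk level distribution per well compared with pooled transfected vehicle control wells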). To be noted: HeLa MKP-3 transfected, phospho-Erk imaging KS statistic, at 10 µM.
Assay [5] addresses Dual specificity protein phosphatase 6 (Homo sapiens) (UniProt Q16828). Described as above. To be noted: HeLa MKP-3 transfected, phospho-Erk imaging KS statistic, at 10 µM, stronger effect = higher value.
For assay [6], the target named is Voltage-gated potassium channel subunit beta-2 (Rattus norvegicus) (UniProt P62483). The assay can be described thus: KvBeta enzyme negative modulators, primary screen, biochemical, NADPH fluorescence (AID 622;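 active = fluorescence slope higher than the sample average by over 3 SD, cut at about -0.22 in these data, passing the limit was not always enough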;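 also: slope of raw intensity against log time taken from 70 to 1610 s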). As to conditions: recombinant KvBeta, 4-cyanobenzaldehyde reduction, at 10 µM, stronger effect = higher value.
The target is the same in assay [7]. The assay is described as follows: KvBeta positive modulators, primary screen, biochemical, NADPH fluorescence (AID 623;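 active = NADPH fluorescence slope more negative than the mean of all samples by about 3 SD, 99.7% confidence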;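 also: fluorescence intensity change per second fitted from 20 to 320 s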). To be noted: Recombinant KvBeta, NADPH fluorescence decrease slope, 10 min; at 10 µM; stronger effect = lower value.
Assay [8] has as its target Alpha-2C adrenergic receptor (Homo sapiens) (UniProt P18825). The assay is described as follows: modulators of alpha2C/GIRK thallium flux, primary screen, cell-based, HEK293 alpha2C/GIRK1/2 (AID 624;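 active = fluorescence slope after compound addition differing from the mean of all screened samples at 99.7% confidence, in either direction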;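 also: slope of fluorescence ratio to pre-addition baseline per second over 15 to 24 s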). To be noted: thallium flux BTC fluorescence, at 10 µM, actives lie on both sides.
A short description of assay [9]: inhibitors of larval lipid processing in zebrafish, primary screen, whole organism, PED6 fluorescence, gall bladder and intestine (AID 686;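 active = a full or partial loss of lipid-probe fluorescence in the fish gall bladder, intestine or both, judged by eye; inactive = no fluorescence loss, or compound toxic to the fish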;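 also: larvae 5 to 7 days old with five fish per well; signal comes from phospholipase A2 cleavage of quenched PED6 carried via bile; overnight exposure to compound and PED6 before scoring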). To be noted: Zebrafish larvae PED6 lipid processing, fluorescence scoring.
Assay [10] is described as follows: inhibitors of Chlamydomonas gravitaxis, primary screen, whole organism, Chlamydomonas reinhardtii, WT vs cilia-less mutant, absorbance, 96-well (AID 463189).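 Also: 0% = wild type cc124 cells in DMSO and 100% = ciliumless bld1 mutant cells.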 As to conditions: OD600 absorbance, 2 days, at 10 µM, stronger effect = higher value.
Assay [11] in a line: inhibitors of Sendai virus-induced IRF3 signaling, primary screen, TLR/RLR signaling modifier project, cell-based, Sendai virus stimulus, luciferase, 10K MLSCN set (AID 602276;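 active = inhibition at or above 50% at 10 µM; inactive = inhibition below 50%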;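 also: firefly luciferase from ISG56 promoter only with Renilla not read in this screen; 0% = Sendai virus plus DMSO and 100% = medium plus DMSO without virus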). To be noted: HEK293 RL24 IRF3 luciferase reporter, at 10 µM, stronger effect = higher value. (In general: A reporter such as luciferase makes a cellular process visible.)
The nature of assay [12]: inhibitors of poly I:C-induced TLR3 signaling, primary screen, cell-based, poly I:C stimulus, luciferase, 10K MLSCN set (AID 602277;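 active = inhibition of the reporter signal at or above 50%; inactive = inhibition below 50%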). To be noted: HEK293-TLR3 RL24 IRF3 luciferase reporter, at 10 µM, stronger effect = higher value.
Setting [13] is: measured here: cell density z-score.
[14] abbreviates: measured here: nuclear c-Myc green intensity z-score.
The mark [15] stands for this setting: measured here: nuclear pErk red intensity z-score, stronger effect = higher value.

By inhibition is commonly meant the drop in the measured response relative to a control, in per cent.

Sequence of Voltage-gated potassium channel subunit beta-2 (Rattus norvegicus) (P62483 whole entry, looked up): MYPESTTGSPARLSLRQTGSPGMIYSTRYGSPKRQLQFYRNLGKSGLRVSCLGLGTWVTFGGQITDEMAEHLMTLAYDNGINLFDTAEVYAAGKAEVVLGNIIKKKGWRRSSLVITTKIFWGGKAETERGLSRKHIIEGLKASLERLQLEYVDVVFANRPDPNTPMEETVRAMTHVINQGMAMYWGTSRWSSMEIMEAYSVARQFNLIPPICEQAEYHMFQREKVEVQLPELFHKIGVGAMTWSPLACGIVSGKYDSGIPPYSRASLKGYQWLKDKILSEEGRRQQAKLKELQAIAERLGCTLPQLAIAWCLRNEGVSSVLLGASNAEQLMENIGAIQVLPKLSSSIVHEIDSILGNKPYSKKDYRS
Sequence of Alpha-2C adrenergic receptor (Homo sapiens) (P18825 whole entry, looked up): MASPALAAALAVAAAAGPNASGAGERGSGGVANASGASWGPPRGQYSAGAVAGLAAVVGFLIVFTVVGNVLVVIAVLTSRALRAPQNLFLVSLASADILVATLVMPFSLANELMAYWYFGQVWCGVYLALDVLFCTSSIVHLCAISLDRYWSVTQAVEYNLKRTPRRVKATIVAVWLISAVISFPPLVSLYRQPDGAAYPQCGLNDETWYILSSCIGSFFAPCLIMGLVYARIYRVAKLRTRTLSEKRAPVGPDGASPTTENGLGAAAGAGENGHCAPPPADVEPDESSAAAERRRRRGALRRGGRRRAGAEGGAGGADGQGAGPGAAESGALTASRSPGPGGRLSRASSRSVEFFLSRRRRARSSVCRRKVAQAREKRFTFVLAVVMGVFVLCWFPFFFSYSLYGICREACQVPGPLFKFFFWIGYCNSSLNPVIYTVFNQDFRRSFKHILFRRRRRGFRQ
Sequence of Dual specificity protein phosphatase 6 (Homo sapiens) (Q16828 whole entry, looked up): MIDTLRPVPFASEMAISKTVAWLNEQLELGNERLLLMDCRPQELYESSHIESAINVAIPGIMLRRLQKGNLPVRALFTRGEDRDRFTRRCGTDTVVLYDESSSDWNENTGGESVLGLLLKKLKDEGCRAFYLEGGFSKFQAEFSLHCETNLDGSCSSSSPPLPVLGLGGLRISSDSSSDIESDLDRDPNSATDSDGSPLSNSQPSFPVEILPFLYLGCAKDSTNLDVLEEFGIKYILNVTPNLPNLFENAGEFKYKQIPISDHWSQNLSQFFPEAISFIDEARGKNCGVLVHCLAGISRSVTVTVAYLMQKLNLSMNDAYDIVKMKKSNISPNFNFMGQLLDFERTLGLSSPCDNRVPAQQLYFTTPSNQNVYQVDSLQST

In assay [1], `CC(C)(C)OC(=O)c1c(N)n(Cc2ccco2)c2nc3ccccc3nc12` returned a cell count of 394. Further, the inhibition in assay [1] was -12.8% (inactive); in assay [3], -57.4% (inactive); in assay [5], 13.4% (inactive); in assay [10] it was 19.2% (inactive); in [11], 6.73% (inactive); in [12], -1.48% (inactive). Further, the inhibition of aggregation in assay [2] is -3.4% (inactive). The nuclei count in assay [2] came to 81%; in assay [3], 127%. In addition, the z-score in [4] (setting [13]) is 0.353; in [4] (setting [14]), -0.801; in assay [4] (setting [15]), -1.16. In addition, the fluorescence slope in assay [6] was -0.293 (inactive). The NADPH fluorescence slope in assay [7] is 5.9e-05 (inactive). In addition, in assay [8], the slope is 0.00636 (inactive). The compound was classed as inactive in assay [9].
In assay [1], `CCC(COC(=O)c1cc(OC)c(OC)c(OC)c1)(c1ccccc1)N(C)C` (configuration not stated) showed a cell count of 445. For the same compound, the inhibition was -6.3% (inactive) in assay [1]; -6.1% (inactive) in assay [3]; 3.45% (inactive) in assay [5]; -3.48% (inactive) in assay [10]; 1.96% (inactive) in assay [11]; 35% (inactive) in [12]. Moreover, in assay [2], the inhibition of aggregation is 12.7% (inactive). The nuclei count in assay [2] and in assay [3] was 92.2% in each case. Further, the values for the z-score in [4] (setting [13]), in [4] (setting [14]) and in assay [4] (setting [15]) were -0.162, 0.437 and -0.404, respectively. Further, in [6], the fluorescence slope was -0.498 (inactive). Also, the NADPH fluorescence slope in assay [7] was -7.2e-05 (inactive). For the same compound, the slope in assay [8] was 0.00446 (inactive). Moreover, the result in assay [9] was inactive.
Compound `NCC1(CC(=O)O)CCCCC1` showed a cell count in [1] of 645. The inhibition in [1] is -5.2% (inactive); in assay [3], -78.6% (inactive); in assay [5], 1.38% (inactive); in assay [10] it was 4.56% (inactive) and -5.83% (inactive); in assay [11] it was -3.61% (inactive); in assay [12] it was 3.7% (inactive). Further, in [2], the inhibition of aggregation is -6.5% (inactive). For the same compound, the nuclei count in assay [2] stood at 100%; in [3], 116%. Further, the results for the z-score in assay [4] (setting [13]), in assay [4] (setting [14]) and in assay [4] (setting [15]) were -0.493, 0.124 and -0.808, respectively. Also, in assay [6], the fluorescence slope was -0.493 (inactive). In addition, the NADPH fluorescence slope in [7] was -3.2e-05 (inactive). Also, the slope in assay [8] was 0.00518 (inactive). The result in [9] was inactive.
Take `CNCC(O)c1ccc(O)cc1` (configuration not stated): in [1], the cell count is 624. Moreover, the inhibition is 3.3% (inactive) in assay [1]; -43.9% (inactive) in assay [3]; -0.828% (inactive) in assay [5]; -0.226% (inactive) and -8.32% (inactive) in assay [10]; 14.9% (inactive) in [11]; 28.2% (inactive) in assay [12]. In [2], the inhibition of aggregation is 4.2% (inactive). Further, the nuclei count in [2] came to 102%; in assay [3] it was 118%. Further, the z-score in assay [4] (setting [13]) is -0.968; in [4] (setting [14]), -0.213; in assay [4] (setting [15]), 1.33. The fluorescence slope in [6] was -0.493 (inactive). Also, the NADPH fluorescence slope in [7] was 1.3e-05 (inactive). The slope in [8] is 0.00558 (inactive). The call in assay [9] was inactive.
On to `O=c1[nH]c(=O)n(CCc2ccccc2)c(O)c1C=NCCN1CCNCC1`, for which the cell count in [1] is 554. Further, the inhibition was -4% (inactive) in assay [1]; -30.7% (inactive) in assay [3]; -3.5% (inactive) in [5]; -4.22% (inactive) in assay [10]; 18.3% (inactive) in assay [11]; 21.6% (inactive) in assay [12]. Moreover, in assay [2], the inhibition of aggregation is -1.9% (inactive). For the same compound, the figures for the nuclei count in assay [2] and in assay [3] were 109% and 123%, respectively. Further, the results for the z-score in assay [4] (setting [13]), in assay [4] (setting [14]) and in assay [4] (setting [15]) were -0.452, -0.273 and -0.327, respectively. Moreover, the fluorescence slope in assay [6] was -0.348 (inactive). Besides, in assay [7], the NADPH fluorescence slope was 2e-05 (inactive). Moreover, the slope in assay [8] is 0.0061 (inactive). Besides, the compound was called inactive in assay [9].
The compound `Clc1ccc(CSC(Cn2ccnc2)c2ccc(Cl)cc2Cl)cc1` (configuration not stated) displayed a cell count in [1] of 639. The inhibition in [1] is 3.8% [at 2 µM, stronger effect = higher value, 0% TNFa-plus-vehicle, 100% no-TNFa wells] (inactive); in assay [3] it was -57.9% (inactive); in assay [5], 10.2% [cells stimulated with TPA for 15 min] (inactive); in assay [10] it was 31.3% (inactive); in [11], 13.2% (inactive); in assay [12] it was 7.53% (inactive). Moreover, the inhibition of aggregation in assay [2] is -3.9% (inactive). Also, the nuclei count amounted to 108% in [2] and 120% in assay [3]. For the same compound, the z-score was determined as 0.528 in [4] (measured here: cell density z-score, cells stimulated with TPA for 15 min); 0.633 in assay [4] (measured here: nuclear c-Myc green intensity z-score, cells stimulated with TPA for 15 min); 0.478 in assay [4] (measured here: nuclear pErk red intensity z-score, stronger effect = higher value, cells stimulated with TPA for 15 min). Besides, the fluorescence slope in assay [6] is -0.531 (inactive). Besides, the NADPH fluorescence slope in [7] is -3.2e-05 (inactive). Further, the slope in assay [8] is 0.0071 (inactive). The outcome in [9] was “inactive; toxic [screened at 20 µM (by protocol)]”.
In assay [1], `CC(C)C[C@H](NC(=O)[C@@H]1CCCN1C(=O)[C@@H](N)Cc1ccc(O)cc1)C(=O)NCC(N)=O` (H-YPLG-NH2) showed a cell count of 621. The inhibition in assay [1] is -3.8% (inactive); in [3], -65.3% (inactive); in [5], 1.48% (inactive); in assay [10] it was -9.78% (inactive); in assay [11], 2.09% (inactive); in assay [12] it was 31.8% (inactive). In addition, the inhibition of aggregation in [2] was -9.8% (inactive). The nuclei count amounted to 103% in [2] and 104% in [3]. The z-score was -0.734 in assay [4] (setting [13]), -0.49 in assay [4] (setting [14]) and -1.27 in assay [4] (setting [15]). For the same compound, the fluorescence slope in [6] is -0.471 (inactive). Besides, the NADPH fluorescence slope in assay [7] is -6.7e-05 (inactive). The slope in assay [8] is 0.00565 (inactive). Further, the call in assay [9] was inactive.
For the compound `CCC(=NCCOc1ccc(Cl)cc1)c1c(O)n(C)c(=O)n(C)c1=O`, the cell count in [1] was found to be 555. Also, the inhibition was -7.6% (inactive) in [1], -89.2% (inactive) in [3], 13.2% (inactive) in assay [5] and 19.1% (inactive) in assay [10]. Also, the nuclei count in [3] stood at 99.1%. Further, the figures for the z-score in [4] (setting [13]), in assay [4] (setting [14]) and in [4] (setting [15]) were 0.38, -2.81 and 0.837, respectively. In addition, the fluorescence slope in assay [6] is -0.532 (inactive). Besides, in assay [7], the NADPH fluorescence slope is -0.00015 (inactive). Further, in assay [8], the slope was 0.0044 (inactive). For the same compound, in [9], the compound was called inactive.
`COc1cccc(CN2CCN(C(=O)COc3ccc4ccccc4c3)CC2)c1` registered a cell count in assay [1] of 430. In addition, the inhibition in assay [1] is -6% (inactive); in assay [3], -195% (inactive); in assay [5], 11% (inactive); in assay [10], 16.5% (inactive). Also, the nuclei count in [3] amounted to 210%. The z-score in assay [4] (setting [13]) is -0.132; in assay [4] (setting [14]) it was -0.0858; in assay [4] (setting [15]), -0.507. Besides, the fluorescence slope in assay [6] is -0.354 (inactive). Also, in [7], the NADPH fluorescence slope was -4.1e-06 (inactive). Further, the slope in assay [8] was 0.00527 (inactive). Moreover, the outcome in assay [9] was inactive.
Turning to `COc1ccc(OC)c([C@@H](O)[C@H](C)NC(C)(C)C)c1`, the cell count in assay [1] turned out to be 671. Further, the inhibition in assay [1] is -4.8% (inactive); in assay [3], -81.3% (inactive); in assay [5], 23.2% (inactive); in assay [10], 17.4% (inactive); in assay [11] it was 2.13% (inactive); in assay [12] it was 33.4% (inactive). Moreover, the inhibition of aggregation in assay [2] is -2.8% (inactive). Also, the nuclei count in assay [2] came out at 95.5%; in assay [3] it was 138%. Further, the z-score in assay [4] (setting [13]) stood at 0.193; in assay [4] (setting [14]), 0.685; in [4] (setting [15]), 0.252. Also, in assay [6], the fluorescence slope is -0.517 (inactive). For the same compound, the NADPH fluorescence slope in assay [7] was -5.7e-05 (inactive). Also, the slope in assay [8] was 0.00439 (inactive). In addition, in [9], the compound was classed as inactive.
